Measurements reported in PubChem BioAssay (EPA / NIEHS).
Results filed as inconclusive are left out. Active and inactive are the calls of the source. How the source made its calls: active means hit-call score of the fitted dose curve at least 0.9, where 1 is the maximum; inconclusive means response in the unintended direction; inactive means score below 0.9.

How the values were obtained:
[1] = molecular target: human Neurokinin, NK2 Receptor, TACR2 (gene 6865) (UniProt P21452); experiment: NVS_GPCR_hNK2: NovaScreen (NVS) G Protein-Coupled Receptor Assay for human Neurokinin, NK2 Receptor (AID 2283278);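 further: actives reduce bound radioligand signal relative to DMSO baseline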
Chain of human Neurokinin, NK2 Receptor, TACR2 (gene 6865) (P21452 whole entry, looked up): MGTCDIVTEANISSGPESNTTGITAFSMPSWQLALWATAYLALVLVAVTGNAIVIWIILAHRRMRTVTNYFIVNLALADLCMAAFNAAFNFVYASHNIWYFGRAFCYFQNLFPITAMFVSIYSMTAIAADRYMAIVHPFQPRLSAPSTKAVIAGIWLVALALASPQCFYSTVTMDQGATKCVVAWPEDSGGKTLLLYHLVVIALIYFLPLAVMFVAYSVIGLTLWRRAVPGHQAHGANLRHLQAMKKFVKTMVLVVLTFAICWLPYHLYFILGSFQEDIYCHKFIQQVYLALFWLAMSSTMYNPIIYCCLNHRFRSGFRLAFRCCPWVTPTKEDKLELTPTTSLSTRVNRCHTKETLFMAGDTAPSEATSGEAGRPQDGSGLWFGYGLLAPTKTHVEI
Procedure, shortened: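 Test chemicals displace a radioligand from receptor prepared from CHO cells in a cell-free format, read after 4 hours by scintillation counting on filters. Screening starts at 25 uM in duplicate, and active chemicals then go to concentration series.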

[2] = molecular target: human Opioid Receptor Mu (Opiate Mu), OPRM1 (gene 4988) (UniProt P35372); experiment: NVS_GPCR_hOpiate_mu: NovaScreen (NVS) G Protein-Coupled Receptor Assay for human Opioid Receptor Mu (Opiate Mu) (AID 2283290);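 further: hits lower bound tracer signal versus DMSO meaning displacement of the ligand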
Chain of human Opioid Receptor Mu (Opiate Mu), OPRM1 (gene 4988) (P35372 whole entry, looked up): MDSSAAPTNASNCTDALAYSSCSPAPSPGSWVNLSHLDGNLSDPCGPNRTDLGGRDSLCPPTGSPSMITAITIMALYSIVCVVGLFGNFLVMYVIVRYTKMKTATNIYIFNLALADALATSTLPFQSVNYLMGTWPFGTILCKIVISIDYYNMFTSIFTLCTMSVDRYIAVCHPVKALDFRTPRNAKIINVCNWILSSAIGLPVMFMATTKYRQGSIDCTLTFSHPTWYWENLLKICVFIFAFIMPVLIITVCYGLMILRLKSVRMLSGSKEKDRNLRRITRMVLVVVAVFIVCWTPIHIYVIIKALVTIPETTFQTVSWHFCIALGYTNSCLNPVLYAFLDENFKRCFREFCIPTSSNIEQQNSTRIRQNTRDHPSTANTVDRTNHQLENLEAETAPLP
Procedure, shortened: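 Here, radioligand binding to CHO-extracted receptor was measured after 2.5 h using filter-based scintillation detection. Initial single-concentration screening used 25 uM in duplicate with plate controls; confirmed actives went to concentration-response testing.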

[3] = tested on: guinea pig Atrionatriuretic Peptide Receptor A (ANPA), gene 100135578; experiment: NVS_GPCR_gANPA: NovaScreen (NVS) G Protein-Coupled Receptor Assay for guinea pig Atrionatriuretic Peptide Receptor A (ANPA) (AID 2283291)
Procedure, shortened: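 Displacement of specific radioligand from guinea pig cerebellum membranes was read by scintillation after 1 h. A duplicate single-point screen at 25 uM was followed by a concentration series up to 50 uM, analysed relative to DMSO.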

[4] = molecular target: rat Adrenergic, Alpha 1, Non-selective Receptor (Adra1), Adra1a (gene 29412) (UniProt P43140); experiment: NVS_GPCR_rAdra1_NonSelective: NovaScreen (NVS) G Protein-Coupled Receptor Assay for rat Adrenergic, Alpha 1, Non-selective Receptor (Adra1) (AID 2283289)
Chain of rat Adrenergic, Alpha 1, Non-selective Receptor (Adra1), Adra1a (gene 29412) (P43140 whole entry, looked up): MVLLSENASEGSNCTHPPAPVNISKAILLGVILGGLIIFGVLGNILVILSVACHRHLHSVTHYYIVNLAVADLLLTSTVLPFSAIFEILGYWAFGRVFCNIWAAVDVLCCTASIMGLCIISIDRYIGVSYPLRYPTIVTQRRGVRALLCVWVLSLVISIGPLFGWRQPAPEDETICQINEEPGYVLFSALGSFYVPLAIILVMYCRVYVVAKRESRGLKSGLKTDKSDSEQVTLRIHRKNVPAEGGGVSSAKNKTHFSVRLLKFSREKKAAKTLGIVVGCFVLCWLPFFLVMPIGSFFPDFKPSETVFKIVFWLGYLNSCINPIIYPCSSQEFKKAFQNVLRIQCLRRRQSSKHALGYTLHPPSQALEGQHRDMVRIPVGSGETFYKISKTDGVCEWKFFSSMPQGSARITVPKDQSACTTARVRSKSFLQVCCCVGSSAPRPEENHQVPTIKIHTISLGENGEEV
Procedure, shortened: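 Chemicals first screened in duplicate at 25 uM, then actives tested in concentration series up to 50 uM. Binding measured as displacement of radioligand from rat forebrain membrane receptors, 1 h, filtration with scintillation readout; DMSO baseline.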

[5] = tested on: rabbit Platelet Activating Factor Receptor (PAF), gene 100354046; experiment: NVS_GPCR_rabPAF: NovaScreen (NVS) G Protein-Coupled Receptor Assay for rabbit Platelet Activating Factor Receptor (PAF) (AID 2283287)
Procedure, shortened: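 Rabbit platelet membrane preparation; radioligand displacement read by filter-based scintillation counting 1 h after dosing, loss of signal versus DMSO. Primary screen in duplicate at 25 uM, actives followed up in concentration series.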

[6] = molecular target: human Opioid Receptor Delta 1 (Opiate D1), OPRD1 (gene 4985) (UniProt P41143); experiment: NVS_GPCR_hOpiate_D1: NovaScreen (NVS) G Protein-Coupled Receptor Assay for human Opioid Receptor Delta 1 (Opiate D1) (AID 2283280)
Chain of human Opioid Receptor Delta 1 (Opiate D1), OPRD1 (gene 4985) (P41143 whole entry, looked up): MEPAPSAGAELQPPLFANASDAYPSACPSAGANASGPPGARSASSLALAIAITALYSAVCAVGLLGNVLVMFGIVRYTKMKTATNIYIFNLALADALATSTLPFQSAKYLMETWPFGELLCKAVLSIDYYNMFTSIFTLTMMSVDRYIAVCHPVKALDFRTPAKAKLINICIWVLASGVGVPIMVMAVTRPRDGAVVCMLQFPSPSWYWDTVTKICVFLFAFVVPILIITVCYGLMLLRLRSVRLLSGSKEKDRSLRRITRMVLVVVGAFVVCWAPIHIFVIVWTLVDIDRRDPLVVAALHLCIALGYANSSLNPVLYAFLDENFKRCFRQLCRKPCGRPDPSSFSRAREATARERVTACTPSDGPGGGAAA
Procedure, shortened: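 Membrane preparations from CHO cells bearing the human receptor were incubated 1 h with test chemical, and bound radioligand was counted after filtration. Actives from 25 uM duplicate screening were retested in concentration-response.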

[7] = molecular target: Muscarinic acetylcholine receptor M1 (Homo sapiens) (UniProt P11229); experiment: NVS_GPCR_hM1: NovaScreen (NVS) G Protein-Coupled Receptor Assay for human Muscarinic, M1 Receptor (AID 2283270)
Chain of Muscarinic acetylcholine receptor M1 (Homo sapiens) (P11229 whole entry, looked up): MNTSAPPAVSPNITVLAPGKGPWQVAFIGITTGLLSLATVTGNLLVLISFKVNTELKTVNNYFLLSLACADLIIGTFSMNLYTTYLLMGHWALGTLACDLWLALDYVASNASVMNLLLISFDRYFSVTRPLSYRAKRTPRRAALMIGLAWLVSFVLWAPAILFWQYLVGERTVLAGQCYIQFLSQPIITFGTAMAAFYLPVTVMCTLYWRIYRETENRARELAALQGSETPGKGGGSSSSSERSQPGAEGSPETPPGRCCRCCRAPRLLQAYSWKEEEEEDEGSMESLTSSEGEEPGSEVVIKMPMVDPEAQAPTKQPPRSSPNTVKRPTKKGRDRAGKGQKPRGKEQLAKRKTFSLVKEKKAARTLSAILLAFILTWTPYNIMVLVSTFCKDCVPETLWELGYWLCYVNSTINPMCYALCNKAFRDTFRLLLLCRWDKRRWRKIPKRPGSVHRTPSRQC
Procedure, shortened: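 Actives from a duplicate 25 uM single-point screen were retested in concentration series. Binding measured as displacement of a radioligand from CHO-derived receptor preparation, 1 h incubation, filtration and scintillation counting, analysed as signal loss against DMSO.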

[8] = molecular target: Muscarinic acetylcholine receptor M3 (Homo sapiens) (UniProt P20309); experiment: NVS_GPCR_hM3: NovaScreen (NVS) G Protein-Coupled Receptor Assay for human Muscarinic, M3 Receptor (AID 2283272)
Chain of Muscarinic acetylcholine receptor M3 (Homo sapiens) (P20309 whole entry, looked up): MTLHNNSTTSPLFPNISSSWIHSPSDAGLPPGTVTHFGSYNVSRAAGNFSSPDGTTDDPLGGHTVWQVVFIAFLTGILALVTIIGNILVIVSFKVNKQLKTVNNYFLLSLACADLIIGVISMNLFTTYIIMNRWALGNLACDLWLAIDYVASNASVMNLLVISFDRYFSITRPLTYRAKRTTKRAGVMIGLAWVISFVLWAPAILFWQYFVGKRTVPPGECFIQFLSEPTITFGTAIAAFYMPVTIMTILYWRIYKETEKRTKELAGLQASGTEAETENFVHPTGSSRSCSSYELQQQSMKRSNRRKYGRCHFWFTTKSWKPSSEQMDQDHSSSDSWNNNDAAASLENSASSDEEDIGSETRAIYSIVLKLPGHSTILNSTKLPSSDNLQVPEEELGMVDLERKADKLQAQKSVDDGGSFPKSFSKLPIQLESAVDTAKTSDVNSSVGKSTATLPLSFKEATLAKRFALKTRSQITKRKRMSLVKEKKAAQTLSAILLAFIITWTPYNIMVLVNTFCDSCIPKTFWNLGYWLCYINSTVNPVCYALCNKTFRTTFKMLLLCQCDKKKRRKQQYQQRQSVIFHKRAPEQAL
Procedure, shortened: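 Radioligand displacement binding on human M3 receptor in CHO-derived membranes, 1 h incubation, filter-based scintillation counting. Primary screen in duplicate at 25 uM; actives followed up in concentration series; loss of signal versus DMSO.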

[9] = molecular target: human Muscarinic, M4 Receptor, CHRM4 (gene 1132) (UniProt P08173); experiment: NVS_GPCR_hM4: NovaScreen (NVS) G Protein-Coupled Receptor Assay for human Muscarinic, M4 Receptor (AID 2283274)
Chain of human Muscarinic, M4 Receptor, CHRM4 (gene 1132) (P08173 whole entry, looked up): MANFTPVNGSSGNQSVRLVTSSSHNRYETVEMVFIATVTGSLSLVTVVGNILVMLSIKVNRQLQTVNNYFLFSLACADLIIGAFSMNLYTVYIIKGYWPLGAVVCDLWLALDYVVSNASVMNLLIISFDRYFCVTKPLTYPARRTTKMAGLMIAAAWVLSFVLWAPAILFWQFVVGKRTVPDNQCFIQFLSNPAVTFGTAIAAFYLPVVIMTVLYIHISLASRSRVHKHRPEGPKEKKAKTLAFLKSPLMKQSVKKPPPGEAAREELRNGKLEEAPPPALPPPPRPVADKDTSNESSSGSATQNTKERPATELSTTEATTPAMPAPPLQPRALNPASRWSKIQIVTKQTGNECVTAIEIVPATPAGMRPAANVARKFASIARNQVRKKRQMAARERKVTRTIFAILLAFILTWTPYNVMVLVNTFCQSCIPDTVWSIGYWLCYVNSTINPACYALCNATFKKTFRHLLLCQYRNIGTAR
Procedure, shortened: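 Filter-based scintillation counting of radioligand bound to CHO-expressed human M4 preparations after 1 h; loss of signal fitted versus DMSO. Initial duplicate testing at 25 uM, concentration-response follow-up for actives.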

[10] = molecular target: human Neuropeptide Receptor Y1 (NPY1), NPY1R (gene 4886) (UniProt P25929); experiment: NVS_GPCR_hNPY1: NovaScreen (NVS) G Protein-Coupled Receptor Assay for human Neuropeptide Receptor Y1 (NPY1) (AID 2283276)
Chain of human Neuropeptide Receptor Y1 (NPY1), NPY1R (gene 4886) (P25929 whole entry, looked up): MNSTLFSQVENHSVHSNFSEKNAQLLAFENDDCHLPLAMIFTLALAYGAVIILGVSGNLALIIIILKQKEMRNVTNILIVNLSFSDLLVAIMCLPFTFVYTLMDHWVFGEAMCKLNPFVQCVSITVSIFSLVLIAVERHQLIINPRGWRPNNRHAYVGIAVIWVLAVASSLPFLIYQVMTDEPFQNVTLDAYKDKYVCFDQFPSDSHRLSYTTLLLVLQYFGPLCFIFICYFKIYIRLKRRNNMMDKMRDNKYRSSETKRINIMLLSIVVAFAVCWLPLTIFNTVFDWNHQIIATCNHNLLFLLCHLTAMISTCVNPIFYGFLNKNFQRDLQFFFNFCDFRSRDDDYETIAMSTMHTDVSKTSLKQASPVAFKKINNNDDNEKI
Procedure, shortened: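 Displacement of specific radioligand from NPY1 receptor of SK-N-MC origin, read by filtration and scintillation after 1 h. Compounds first tested at 25 uM in duplicate, then actives in concentration series; signal loss relative to DMSO.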

[11] = molecular target: human Neurotensin Receptor (NTS), NTSR1 (gene 4923) (UniProt P30989); experiment: NVS_GPCR_hNTS: NovaScreen (NVS) G Protein-Coupled Receptor Assay for human Neurotensin Receptor (NTS) (AID 2283279)
Procedure, shortened: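 Compounds competed with a radiolabelled ligand for binding to CHO-derived human neurotensin receptor; bound signal counted after filtration, 1 h. Screened first at a single concentration of 25 uM in duplicate, then concentration series to 50 uM maximum for actives.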

[12] = molecular target: human Thromboxane A2 Receptor (TXA2), TBXA2R (gene 6915) (UniProt P21731); experiment: NVS_GPCR_hTXA2: NovaScreen (NVS) G Protein-Coupled Receptor Assay for human Thromboxane A2 Receptor (TXA2) (AID 2283282);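 further: actives reduce bound radioligand signal relative to DMSO baseline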
Chain of human Thromboxane A2 Receptor (TXA2), TBXA2R (gene 6915) (P21731 whole entry, looked up): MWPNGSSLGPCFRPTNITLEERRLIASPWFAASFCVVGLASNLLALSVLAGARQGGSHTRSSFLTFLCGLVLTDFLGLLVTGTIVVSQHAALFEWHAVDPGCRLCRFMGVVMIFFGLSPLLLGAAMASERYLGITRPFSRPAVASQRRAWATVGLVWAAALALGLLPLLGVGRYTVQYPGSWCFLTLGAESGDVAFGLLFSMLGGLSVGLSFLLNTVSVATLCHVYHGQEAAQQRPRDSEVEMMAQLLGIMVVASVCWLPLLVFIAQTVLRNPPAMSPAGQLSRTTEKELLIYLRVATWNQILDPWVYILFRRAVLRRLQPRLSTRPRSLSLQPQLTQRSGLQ
Procedure, shortened: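 Cell-free radioligand binding with human platelet-derived receptor; 1 h after dosing, filter-based scintillation counting, loss of signal vs DMSO. Primary screen in duplicate at 25 uM.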

[13] = molecular target: human Vasopressin 1A Receptor (V1A), AVPR1A (gene 552) (UniProt P37288); experiment: NVS_GPCR_hV1A: NovaScreen (NVS) G Protein-Coupled Receptor Assay for human Vasopressin 1A Receptor (V1A) (AID 2283284)
Procedure, shortened: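 Single-concentration duplicate screen at 25 uM, with concentration-response follow-up (top 50 uM) for actives. The assay measured displacement of a radioligand from human platelet-derived receptor after 1.5 h, detected by filtration and scintillation counting.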

[14] = molecular target: mouse Cholecystokinin, CCK1 Receptor (CCKA), Cckar (gene 12425) (UniProt O08786); experiment: NVS_GPCR_mCCKAPeripheral: NovaScreen (NVS) G Protein-Coupled Receptor Assay for mouse Cholecystokinin, CCK1 Receptor (CCKA) (AID 2283285)
Chain of mouse Cholecystokinin, CCK1 Receptor (CCKA), Cckar (gene 12425) (O08786 whole entry, looked up): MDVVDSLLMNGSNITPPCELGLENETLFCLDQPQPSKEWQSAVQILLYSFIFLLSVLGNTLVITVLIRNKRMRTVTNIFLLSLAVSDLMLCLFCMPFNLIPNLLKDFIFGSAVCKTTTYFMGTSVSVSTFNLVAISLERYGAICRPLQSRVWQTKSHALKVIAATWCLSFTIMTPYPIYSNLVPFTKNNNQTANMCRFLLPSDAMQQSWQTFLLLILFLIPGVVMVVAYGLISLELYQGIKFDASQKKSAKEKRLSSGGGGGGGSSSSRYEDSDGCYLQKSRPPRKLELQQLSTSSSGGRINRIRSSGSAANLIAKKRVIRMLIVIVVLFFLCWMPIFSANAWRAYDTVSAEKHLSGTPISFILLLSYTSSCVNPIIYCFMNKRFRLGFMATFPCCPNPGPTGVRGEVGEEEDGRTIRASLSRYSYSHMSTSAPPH
Procedure, shortened: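 Chemicals were first screened in duplicate at 25 uM, with those meeting threshold (e.g., 30% inhibition) retested in singleton concentration series to 50 uM maximum. Binding of radioligand to mouse pancreatic membranes was read after 2 h by filtration and scintillation counting.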

[15] = molecular target: Muscarinic acetylcholine receptor M2 (Homo sapiens) (UniProt P08172); experiment: NVS_GPCR_hM2: NovaScreen (NVS) G Protein-Coupled Receptor Assay for human Muscarinic, M2 Receptor (AID 2283273)
Chain of Muscarinic acetylcholine receptor M2 (Homo sapiens) (P08172 whole entry, looked up): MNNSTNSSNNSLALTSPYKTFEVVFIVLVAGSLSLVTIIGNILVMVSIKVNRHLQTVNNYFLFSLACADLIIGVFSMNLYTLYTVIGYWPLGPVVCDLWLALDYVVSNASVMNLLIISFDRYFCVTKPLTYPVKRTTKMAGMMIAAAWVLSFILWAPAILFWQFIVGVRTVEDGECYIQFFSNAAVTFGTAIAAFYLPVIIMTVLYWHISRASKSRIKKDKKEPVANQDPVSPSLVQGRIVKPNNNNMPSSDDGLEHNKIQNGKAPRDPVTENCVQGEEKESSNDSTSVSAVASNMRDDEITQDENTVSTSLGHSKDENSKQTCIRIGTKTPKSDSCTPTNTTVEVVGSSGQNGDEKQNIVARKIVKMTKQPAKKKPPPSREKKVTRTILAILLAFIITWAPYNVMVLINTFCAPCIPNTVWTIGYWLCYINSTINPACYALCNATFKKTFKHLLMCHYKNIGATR
Procedure, shortened: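 Radioligand competition binding, cell-free, receptor from CHO; 1 h incubation; scintillation detection. Primary testing at 25 uM in duplicate.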

[16] = molecular target: human Leukotriene B4 Receptor 1 (LTB4-BLT1), LTB4R (gene 1241) (UniProt Q15722); experiment: NVS_GPCR_hLTB4_BLT1: NovaScreen (NVS) G Protein-Coupled Receptor Assay for human Leukotriene B4 Receptor 1 (LTB4-BLT1) (AID 2283271)
Procedure, shortened: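 Cell-free human neutrophil receptor preparation, 1 h exposure, radioligand binding read by filter scintillation counting. Single 25 uM duplicate screen, then concentration series topping at 50 uM; binding loss scored against DMSO baseline.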

For CCc1cccc(CC)c1N(COC)C(=O)CCl, which outcome [1] is on record?
Its outcome is “inactive”.

And the AC50 [2]?
The AC50 was 4.96 µM (active).

What about the outcome [3] of the same compound?
Its outcome is “inactive”.

How did the outcome [4] turn out when CCCCOC(=O)c1ccccc1C(=O)O was run?
The outcome was “inactive”.

With CNC(=O)ON=C(C)SC as the compound, how does the outcome [5] read?
Its outcome is “inactive”.

For CCOP(=S)(OCC)Oc1ccc2c(C)c(Cl)c(=O)oc2c1, which outcome [3] is on record?
Its outcome is “inactive”.

O=C(O)c1cc(Oc2ccc(C(F)(F)F)cc2Cl)ccc1[N+](=O)[O-] was tested. Which outcome [6] did it give?
The outcome was “inactive”.

What does the source list for CC[C@H](C)[C@H]1O[C@]2(C=C[C@@H]1C)C[C@@H]1C[C@@H](C/C=C(\C)[C@@H](O[C@H]3C[C@H](OC)[C@@H](O[C@H]4C[C@H](OC)[C@@H](NC)[C@H](C)O4)[C@H](C)O3)[C@@H](C)/C=C/C=C3\CO[C@@H]4[C@H](O)C(C)=C[C@@H](C(=O)O1)[C@]34O)O2?
AC50 [7]: 12.6 µM (active); AC50 [8]: 10.1 µM (active); AC50 [9]: 12.9 µM (active); AC50 [10]: 18.3 µM (active); AC50 [1]: 8.41 µM (active); AC50 [11]: 0.00229 µM (active); AC50 [6]: 15.5 µM (active); AC50 [12]: 14.5 µM (active); outcome [13]: inactive; AC50 [14]: 10.4 µM (active); AC50 [2]: 15 µM (active)

What does the source list for COP(=O)(OC)OC(Br)C(Cl)(Cl)Br (stereo not drawn)?
AC50 [10]: 15.5 µM (active); outcome [5]: inactive; AC50 [2]: 8.83 µM (active)

For CCCSP(=O)(OCC)Oc1ccc(Br)cc1Cl (stereo not drawn), which outcome [14] is on record?
Its outcome is “inactive”.

What about the AC50 [2] of the same compound?
The AC50 was 4.96 µM (active).

CC(C)[C@H](C(=O)O[C@H](C#N)c1cccc(Oc2ccccc2)c1)c1ccc(Cl)cc1 was tested. Which AC50 [1] did it give?
The AC50 was 4.82 µM (active).

With FC(F)C(F)(F)OCC(Cn1cncn1)c1ccc(Cl)cc1Cl (stereo not drawn) as the compound, how does the outcome [9] read?
The outcome was “inactive”.

What about the outcome [12] of the same compound?
The outcome was “inactive”.

And the AC50 [2]?
The AC50 was 9.52 µM (active).

Which AC50 [7] does the source give for Cc1cc(C2CC2)nc(Nc2ccccc2)n1 here?
The AC50 was 10.1 µM (active).

What about the AC50 [8] of the same compound?
The AC50 was 5.41 µM (active).

And the AC50 [15]?
Its AC50 is 6.13 µM (active).

What about the AC50 [9] of the same compound?
Its AC50 is 6.51 µM (active).

What does the source list for CC(C)=CC1C(C(=O)OCN2C(=O)C3=C(CCCC3)C2=O)C1(C)C (stereo not drawn)?
AC50 [5]: 7.72 µM (active); outcome [4]: inactive

How did the AC50 [10] turn out when N#CSCSC#N was run?
The AC50 was 12.6 µM (active).

Which outcome [4] does the source give for CCOP(=S)(OCC)OC(Cl)C(Cl)(Cl)Cl (stereo not drawn) here?
The outcome was “inactive”.

Which outcome [9] does the source give for CC(C)N(C(=O)SCC(Cl)=C(Cl)Cl)C(C)C here?
The outcome was “inactive”.

Which outcome [16] does the source give for COc1ccc(C(=CC(=O)N2CCOCC2)c2ccc(Cl)cc2)cc1OC here?
The outcome was “inactive”.

For C[Si](Cn1cncn1)(c1ccc(F)cc1)c1ccc(F)cc1, which AC50 [8] is on record?
The AC50 was 11.6 µM (active).

What about the outcome [15] of the same compound?
The outcome was “inactive”.

And the AC50 [9]?
Its AC50 is 14.4 µM (active).

And the AC50 [14]?
The AC50 was 25 µM (active).

What about the AC50 [5] of the same compound?
The AC50 was 6.38 µM (active).

And the AC50 [2]?
The AC50 was 9.11 µM (active).
